Rin1-Abl PPI inh = inhibitors of Rin1-Abl protein binding, primary screen, biochemical, TR-FRET; Tyrosine-protein kinase ABL1 (Homo sapiens) + Ras and Rab interactor 1 (Homo sapiens), …; inhibition, % at 7.35 µM; AID 588664, 2011; hit rate 0.4% among 360,000; in the data active = inhibition above about 5%, passing the limit was not always enough
PAFAH1B2 inh = PAFAH1B2 enzyme inhibitors, primary screen, biochemical, fluorescence polarization, human. recombinant PAFAH1B2, FP-rhodamine activity probe. inhibition, % at 3.39 µM. hit rate 1.2% among 340,000;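 active = inhibition above the mean of all tested compounds plus 3 SD, cut at about 24% in these data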;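 note: 0% = enzyme with DMSO and 100% = wells lacking PAFAH1B2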
Target sequence (P68402 whole entry, looked up): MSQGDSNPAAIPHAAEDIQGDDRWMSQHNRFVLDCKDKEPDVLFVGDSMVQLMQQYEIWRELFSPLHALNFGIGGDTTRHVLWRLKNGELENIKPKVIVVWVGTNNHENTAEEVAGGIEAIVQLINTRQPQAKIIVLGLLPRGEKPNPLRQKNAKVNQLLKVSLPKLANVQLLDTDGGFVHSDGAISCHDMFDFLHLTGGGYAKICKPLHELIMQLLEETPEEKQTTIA
PAFAH2 FP inh = PAFAH2 enzyme inhibitors, primary screen, biochemical, fluorescence polarization, human. inhibition, % at 3.39 µM. recombinant PAFAH2, FP-rhodamine activity probe. AID 492956, 2010. Platelet-activating factor acetylhydrolase 2, cytoplasmic (Homo sapiens), Q99487. hit rate 0.99% among 340,000;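 active = inhibition above the mean over all tested compounds plus 3 SD, cut at about 30% in these data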;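 note: inhibitors block probe labeling of enzyme so polarization drops; 0% = enzyme with DMSO and 100% = wells lacking PAFAH2 protein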
pPAFAH FP inh = pPAFAH enzyme inhibitors, primary screen, biochemical, fluorescence polarization, human. recombinant pPAFAH, FP-rhodamine probe fluorescence polarization. hit rate 1.5% among 330,000. inhibition, % at 3.39 µM;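 active = inhibition above the mean inhibition across the screen plus 3 SD, cut at about 25% in these data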;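 note: inhibitors block binding of the rhodamine activity-based probe so polarization drops; 0% = enzyme with DMSO and 100% = wells lacking pPAFAH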
E coli Lon inh = inhibitors of E. coli Lon protease, primary screen, biochemical, fluorescence polarization | inhibition, % at 7.94 µM | hit rate 0.42% among 360,000 | P0A9M0 | purified E. coli Lon protease; in the data active = inhibition above about 13%, passing the limit was not always enough;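 note: 0% = enzyme with probe and DMSO and 100% = no enzyme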
PAFAH1B3 FP inh = PAFAH1B3 enzyme inhibitors, primary screen, biochemical, fluorescence polarization, human; hit rate 0.28% among 340,000; inhibition, % at 3.39 µM; recombinant PAFAH1B3, FP-rhodamine probe; Platelet-activating factor acetylhydrolase IB subunit alpha1 (Homo sapiens), Q15102; AID 492972, 2010;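 active = inhibition above the screen-wide average of all tested compounds plus 3 SD, cut at about 25% in these data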;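 note: 0% = enzyme with DMSO only and 100% = wells lacking PAFAH1B3 protein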
Target sequence (Q15102 whole entry, looked up): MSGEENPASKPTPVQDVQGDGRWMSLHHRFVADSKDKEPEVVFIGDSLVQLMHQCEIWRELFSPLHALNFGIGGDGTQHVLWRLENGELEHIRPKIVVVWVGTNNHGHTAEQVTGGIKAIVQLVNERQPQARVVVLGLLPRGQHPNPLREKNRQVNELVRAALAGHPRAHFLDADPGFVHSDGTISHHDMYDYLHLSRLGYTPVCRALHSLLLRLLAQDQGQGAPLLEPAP
E coli Lon conf = E. coli Lon protease inhibitor retest, confirmation, biochemical, fluorescence polarization | purified E. coli Lon | hit rate 31% among 1,400 | shares compounds with E coli Lon inh | inhibition, % at 7.94 µM; in the data active = inhibition above about 16%;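 note: 0% = enzyme with probe and DMSO and 100% = no enzyme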
* = called active by the depositor; . = no result given; + = active, no number. Sampled rows, rich in hits. Any-hit rate of the full collection: about 3.1%.

SMILES | Rin1-Abl PPI inh | PAFAH1B2 inh | PAFAH2 FP inh | pPAFAH FP inh | E coli Lon inh | PAFAH1B3 FP inh | E coli Lon conf
COc1ccc(NC(=O)Nc2ccc([N+](=O)[O-])cc2)cn1 | -3 | 7 | -2 | 8 | 20* | -3 | 1
Cc1cnc(C(=O)N2CCCC(N3CCN(c4cccc(C(F)(F)F)c4)CC3)C2)cn1 (configuration not stated) | -3 | -4 | 1 | 7 | -5 | 2 | .
Cc1cccc(C)c1NC(=O)CN(C)C(=O)Cc1cccc(C(F)(F)F)c1 | 1 | 1 | -7 | 7 | 0 | -7 | .
Cc1nn(-c2ccccc2)c2[nH]c(=O)c(CNc3ccc4c(c3)OCCO4)cc12 | -1 | 4 | 0 | 6 | 21* | 3 | 44*
CC(=O)OC1CC(C)(C)N(OC(=O)c2ccccc2)C(C)(C)C1 | -4 | 9 | -2 | -3 | 15* | -7 | 6
O=C1ON=C(c2ccccc2)/C1=C/c1cccnc1 | 4 | 5 | -2 | . | 17* | 8 | 3
O=C(O)CC/C(=C\c1ccc2c(c1)OCO2)c1nc2ccccc2s1 | -1 | 2 | 6 | 3 | 26* | 3 | -17
Oc1[nH]c2ccccc2c1N=Nc1ccccc1Cl | 0 | 2 | -4 | . | -6 | 9 | .
NC(=NCc1ccco1)NC(=O)c1ccccc1 | 2 | 4 | -6 | -2 | 2 | 8 | .
O=C(Nc1ccncc1)c1cc(S(=O)(=O)N2CCCC2)ccc1Cl | 2 | -1 | 3 | 2 | 21* | 3 | -5
O=C(Nc1cccc(S(=O)(=O)N2CCCCC2)c1)c1ccc2c(=O)n3c(nc2c1)CCCCC3 | -4 | 2 | -1 | -7 | 25* | -7 | 6
O=CNCCCc1nc2ccccc2n1CCc1ccccc1 | 2 | 5 | -3 | . | 18* | 5 | 5
O=C1C2C3C=CC(C4CC34)C2C(=O)N1/N=C/c1ccc(-c2ccc(F)cc2[N+](=O)[O-])o1 (configuration not stated) | -3 | 2 | 2 | 2 | 19* | 9 | 71*
CC(C)N1C(=O)CC(Nc2cccc3cccc(N)c23)C1=O (configuration not stated) | -3 | 0 | 7 | . | -2 | 6 | .
Cc1cc(C)cc(NC(=O)COC(=O)CCC2CCCC2)c1 | 3 | -2 | 14 | 22 | -5 | 1 | .
COc1cccc(-c2cc3nc(-c4ccccc4)cc(=O)n3[nH]2)c1 | 1 | 9 | 12 | 15 | 1 | 17 | .
Cc1ccc(-n2nc3c(=O)n(CC(=O)NCCc4ccco4)nc(C)c3c2C)cc1 | 3 | 9 | 2 | 0 | 36* | 6 | -2
O=C(Nc1cccc(C(=O)N2CCCCC2)c1)c1ccc(Cl)cc1 | 1 | 3 | 3 | 0 | 17* | 2 | 5
CCCCn1nnnc1C(c1ccccc1)N1CCN(CCN2CCOCC2)CC1 (configuration not stated) | . | . | . | . | 15* | . | 0
Oc1cccc(/C=N/Nc2cccc3cccnc23)c1 | 0 | 7 | 13 | . | -1 | 14 | .
CC(NC(=O)CN1C(=O)NC2(CCCC2)C1=O)c1ccc(Cl)cc1Cl (configuration not stated) | 6 | 9 | -2 | 2 | -6 | 3 | .
COc1ccc(CNCc2cccc3ccccc23)cc1 | 0 | 4 | -7 | . | -3 | 3 | .
CC(NC(=O)c1ccccc1Cl)C1CC2CCC1C2 (configuration not stated) | 3 | 7 | 2 | 1 | 17* | 0 | -4
Cc1cc(C)c2c(c1)-c1cc(C)nn1C(c1ccc3c(c1)OCO3)N2 (configuration not stated) | -5 | 1 | -3 | 6 | 21* | 6 | -1
CC(C)(C)NC(=O)COc1ccc2oc3c(c2c1)CCCC3 | 1 | -6 | 2 | 12 | -1 | -13 | .
SMILES | Rin1-Abl PPI inh | PAFAH1B2 inh | PAFAH2 FP inh | pPAFAH FP inh | E coli Lon inh | PAFAH1B3 FP inh | E coli Lon conf
Nc1[nH]n(-c2c(Cl)cc(Cl)cc2Cl)c(=O)c1N=Nc1ccc(S(=O)(=O)Nc2ncccn2)cc1 | 2 | 3 | 20 | 4 | 21* | 1 | 9
CC(=NO)c1cc(Br)c2cccc3c2c1CC3 | 2 | . | . | . | -2 | . | .
Cc1ccc2c(c1)-n1c(nc3ccc(C)cc3c1=O)C(Cc1ccc(O)cc1)NC2=O (configuration not stated) | . | . | . | -1 | . | . | .
CC(C)CN(C(=O)Cn1c(Cl)nc2c1c(=O)n(C)c(=O)n2C)C1CCS(=O)(=O)C1 (configuration not stated) | 1 | -2 | 0 | -2 | 16* | 3 | 0
O=C(N/N=C/c1sc(=O)[nH]c1-[n+]1ccccc1)c1ccccc1[O-] | -3 | 1 | -1 | 4 | 1 | 4 | .
O=C(/C(=C/O)N=Nc1ccccc1)c1cccs1 | -1 | 5 | 8 | 3 | 22* | -1 | 12
O=C(O)C(Cc1ccccc1)N1C(=O)c2ccccc2C1=O (configuration not stated) | -1 | 0 | 2 | 4 | -4 | 3 | .
CN(C)C(=O)c1cccc(-c2cnc3c(NC=O)cc(-c4ccccc4N(C)C)cn23)c1 | -21 | . | . | . | + | . | 124*
CC1=C(C(=O)N(C(C)C)C(C)C)CC(CC(=O)NCc2cccs2)C(=O)N1Cc1ccc(C(C)(C)C)cc1 (configuration not stated) | 4 | . | . | . | -23 | . | .
Cn1c(SCc2ccc(F)cc2Cl)nc2ccccc2c1=O | 0 | -1 | -7 | -5 | 2 | 1 | .
O=C(NC(=S)Nc1ccc2c(c1)OCCO2)c1ccccc1F | -2 | 1 | 0 | 6 | 36* | 10 | -3
CN(C(=O)c1ccccn1)C1(C(=O)NC2CCCCC2)CCCCC1 | -3 | 9 | 13 | 1 | -5 | 5 | .
O=C(CS(=O)(=O)c1cn(Cc2ccc(Cl)cc2)c2ccccc12)N1CCCCC1 | 0 | 28* | -2 | 0 | 17* | -8 | 5
O=C1C(N2CCOCC2)=Cc2cccc3cccc1c23 | -6 | . | . | . | 186* | . | 195*
O=C1COc2ccc(C(=O)COC(=O)C3CCN(S(=O)(=O)c4cccs4)CC3)cc2N1 | 0 | -1 | -1 | 7 | -6 | 3 | .
Cc1cccc(NC(=O)C2CC(=O)OC23CCCCC3)c1 (configuration not stated) | -3 | 3 | 1 | 3 | 4 | 8 | .
CC1CN(C(=O)CCNC(=O)c2ccc(Cl)cc2)CC(C)O1 (configuration not stated) | -2 | 4 | 9 | -1 | -2 | 8 | .
O=C(CSCC(=O)OCn1nnc2ccccc2c1=O)Nc1ccc(Cl)cc1 | -1 | 0 | 2 | 4 | 17* | 4 | 9

Source: PubChem
